The values below come from PMC7862700, “An all-to-all approach to the identification of sequence-specific readers for epigenetic DNA modifications on cytosine”.

Test in all cases: DAPPL (digital affinity profiling via proximity ligation, sequencing); 10 mM Tris-HCl pH 7.5, 50 mM NaCl, 1 mM DTT, 4% glycerol, room temperature, 30 min; GST-TFs on glutathione beads, 16-mer random dsDNA library, 0.1% formaldehyde crosslink after washing; high values mean tight binding
The target of one experiment is HSF1 (Homo sapiens, UniProt Q00613 1-529). As to conditions: protein: recombinant; tags: N-terminal GST; chain copies: 3; dsDNA, one strand shown. The essentials:
(§1)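 Human transcription factors carrying a GST fusion were produced in yeast, bound to glutathione beads, tagged with DNA barcodes and pooled together with a tag-only sample. Each pool was held with 200 nmole of a random double-stranded 16-mer DNA library in Tris/NaCl/DTT/glycerol buffer for 30 min at room temperature, then washed, crosslinked in 0.1% formaldehyde, proximity-ligated with BsaI/T4 ligase (1 h, 37 °C), PCR-amplified and sequenced on an Illumina NextSeq500. Binding signal is the read frequency of each hexamer for a given factor divided by its frequency in the tag-only sample.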

The target of a further experiment is ELF4 (Homo sapiens, UniProt Q99607 1-663). Particulars: protein: recombinant; tags: N-terminal GST; dsDNA, one strand shown. In a few lines: as §1
ELF4, sequence (Q99607 whole entry): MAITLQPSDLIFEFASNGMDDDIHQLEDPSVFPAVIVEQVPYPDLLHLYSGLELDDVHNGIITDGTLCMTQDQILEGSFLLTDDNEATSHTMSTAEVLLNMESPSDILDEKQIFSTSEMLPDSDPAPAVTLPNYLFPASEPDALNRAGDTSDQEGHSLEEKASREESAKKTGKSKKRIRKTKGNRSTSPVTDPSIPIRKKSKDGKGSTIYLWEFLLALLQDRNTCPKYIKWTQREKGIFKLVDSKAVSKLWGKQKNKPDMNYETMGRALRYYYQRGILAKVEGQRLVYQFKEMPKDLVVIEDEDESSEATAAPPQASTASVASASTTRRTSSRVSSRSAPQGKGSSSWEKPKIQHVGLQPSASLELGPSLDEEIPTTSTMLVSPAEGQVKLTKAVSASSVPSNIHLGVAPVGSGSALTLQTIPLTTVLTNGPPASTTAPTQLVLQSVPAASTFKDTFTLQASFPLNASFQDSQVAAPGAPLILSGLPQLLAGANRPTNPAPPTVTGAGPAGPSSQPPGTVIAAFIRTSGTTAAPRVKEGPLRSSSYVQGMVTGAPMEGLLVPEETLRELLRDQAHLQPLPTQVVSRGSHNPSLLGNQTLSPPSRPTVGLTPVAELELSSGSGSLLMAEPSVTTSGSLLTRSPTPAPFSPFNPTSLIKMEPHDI
The target of a further experiment is T1, ELK4 (Homo sapiens, UniProt P28324-2 1-405).
T1 sequence: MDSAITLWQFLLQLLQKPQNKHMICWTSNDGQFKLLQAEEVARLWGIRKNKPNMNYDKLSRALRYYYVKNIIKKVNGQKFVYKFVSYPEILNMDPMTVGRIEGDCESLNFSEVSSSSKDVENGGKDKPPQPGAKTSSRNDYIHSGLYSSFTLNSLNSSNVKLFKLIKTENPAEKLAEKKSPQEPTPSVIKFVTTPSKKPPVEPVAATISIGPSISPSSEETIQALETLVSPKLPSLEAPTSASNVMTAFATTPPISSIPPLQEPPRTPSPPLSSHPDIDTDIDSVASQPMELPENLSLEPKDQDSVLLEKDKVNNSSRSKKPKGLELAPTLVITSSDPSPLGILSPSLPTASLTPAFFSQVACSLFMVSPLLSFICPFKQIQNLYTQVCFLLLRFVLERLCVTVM
Particulars: protein: recombinant; tags: N-terminal GST; dsDNA, one strand shown. In a few lines:
as §1

Another experiment addresses T2, ETV2 (Homo sapiens, UniProt O00321 1-342).
T2 sequence: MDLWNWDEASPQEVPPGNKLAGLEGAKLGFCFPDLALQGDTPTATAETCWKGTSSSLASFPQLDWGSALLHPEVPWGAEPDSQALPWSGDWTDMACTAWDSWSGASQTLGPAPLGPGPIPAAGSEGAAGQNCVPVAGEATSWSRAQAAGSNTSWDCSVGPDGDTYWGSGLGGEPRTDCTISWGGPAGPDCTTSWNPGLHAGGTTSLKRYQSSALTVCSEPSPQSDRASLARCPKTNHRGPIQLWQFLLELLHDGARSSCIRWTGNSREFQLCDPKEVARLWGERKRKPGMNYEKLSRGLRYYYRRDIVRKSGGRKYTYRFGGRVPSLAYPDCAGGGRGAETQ
Particulars: protein: recombinant; tags: N-terminal GST; dsDNA, one strand shown. In a few lines: as §1

The target of a further experiment is CRX (Homo sapiens, UniProt O43186 1-299). As to conditions: protein: recombinant; tags: N-terminal GST; dsDNA, one strand shown. In a few lines:
as §1

A further experiment concerns the target ETV1 (Homo sapiens, UniProt P50549 1-477). As to conditions: protein: recombinant; tags: N-terminal GST; dsDNA, one strand shown. The essentials:
as §1

The target of another experiment is T3, ELK1 (Homo sapiens, UniProt P19419 1-428).
T3 sequence: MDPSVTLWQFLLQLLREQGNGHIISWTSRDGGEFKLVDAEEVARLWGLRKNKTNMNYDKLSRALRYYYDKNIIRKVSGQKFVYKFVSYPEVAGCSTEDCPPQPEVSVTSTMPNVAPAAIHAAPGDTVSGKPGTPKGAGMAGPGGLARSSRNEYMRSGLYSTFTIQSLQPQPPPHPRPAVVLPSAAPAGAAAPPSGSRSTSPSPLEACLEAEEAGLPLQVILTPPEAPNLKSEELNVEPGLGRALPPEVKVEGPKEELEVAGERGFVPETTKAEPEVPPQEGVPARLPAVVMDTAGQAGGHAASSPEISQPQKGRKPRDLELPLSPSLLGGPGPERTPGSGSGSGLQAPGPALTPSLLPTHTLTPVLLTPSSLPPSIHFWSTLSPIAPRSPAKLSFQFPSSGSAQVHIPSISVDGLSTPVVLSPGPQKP
As to conditions: protein: recombinant; tags: N-terminal GST; dsDNA, one strand shown. The essentials: as §1

The target in the next experiment is T4, EHF (Homo sapiens, UniProt Q9NZC4 1-300).
T4 sequence: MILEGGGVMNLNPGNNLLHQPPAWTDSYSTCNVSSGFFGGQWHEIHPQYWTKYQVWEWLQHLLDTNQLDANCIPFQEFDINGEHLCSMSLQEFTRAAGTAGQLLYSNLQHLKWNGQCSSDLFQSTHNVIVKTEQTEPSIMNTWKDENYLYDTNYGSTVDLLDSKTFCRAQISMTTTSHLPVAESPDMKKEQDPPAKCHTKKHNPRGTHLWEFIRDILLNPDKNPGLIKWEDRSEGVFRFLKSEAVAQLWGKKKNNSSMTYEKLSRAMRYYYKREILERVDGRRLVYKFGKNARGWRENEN
As to conditions: protein: recombinant; tags: N-terminal GST; dsDNA, one strand shown. The essentials: as §1

The target in the next experiment is SPI1 (Homo sapiens, UniProt P17947 1-270). As to conditions: protein: recombinant; tags: N-terminal GST; dsDNA, one strand shown. In a few lines:
as §1

The target in a further experiment is T5, ELK3 (Homo sapiens, UniProt P41970 1-407).
T5 sequence: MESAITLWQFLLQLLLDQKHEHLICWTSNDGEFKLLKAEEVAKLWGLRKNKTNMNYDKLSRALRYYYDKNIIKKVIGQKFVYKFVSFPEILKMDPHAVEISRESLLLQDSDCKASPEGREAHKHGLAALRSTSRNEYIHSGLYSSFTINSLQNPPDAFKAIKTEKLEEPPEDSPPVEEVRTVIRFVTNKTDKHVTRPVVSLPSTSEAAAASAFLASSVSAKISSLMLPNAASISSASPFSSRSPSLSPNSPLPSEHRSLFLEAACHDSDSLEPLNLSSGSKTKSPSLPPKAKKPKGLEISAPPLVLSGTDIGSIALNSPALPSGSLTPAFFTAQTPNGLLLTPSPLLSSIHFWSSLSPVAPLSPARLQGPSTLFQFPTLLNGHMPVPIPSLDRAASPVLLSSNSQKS
Particulars: protein: recombinant; tags: N-terminal GST; dsDNA, one strand shown. The essentials:
as §1

The next experiment deals with T6, ETV3L (Homo sapiens, UniProt Q6ZN32 1-361).
T6 sequence: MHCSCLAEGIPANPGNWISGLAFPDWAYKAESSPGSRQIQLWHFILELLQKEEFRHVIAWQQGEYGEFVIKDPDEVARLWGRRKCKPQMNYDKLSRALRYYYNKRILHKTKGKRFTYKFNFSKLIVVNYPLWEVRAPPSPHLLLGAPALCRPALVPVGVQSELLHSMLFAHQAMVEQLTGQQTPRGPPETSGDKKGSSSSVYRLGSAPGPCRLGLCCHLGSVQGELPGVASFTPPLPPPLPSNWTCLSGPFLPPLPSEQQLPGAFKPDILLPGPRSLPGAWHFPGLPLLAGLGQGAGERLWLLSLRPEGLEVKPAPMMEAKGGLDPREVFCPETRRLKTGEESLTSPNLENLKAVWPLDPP
Particulars: protein: recombinant; tags: N-terminal GST; dsDNA, one strand shown. In a few lines:
as §1

In another experiment the target is T7, ETS2 (Homo sapiens, UniProt P15036 1-469).
T7 sequence: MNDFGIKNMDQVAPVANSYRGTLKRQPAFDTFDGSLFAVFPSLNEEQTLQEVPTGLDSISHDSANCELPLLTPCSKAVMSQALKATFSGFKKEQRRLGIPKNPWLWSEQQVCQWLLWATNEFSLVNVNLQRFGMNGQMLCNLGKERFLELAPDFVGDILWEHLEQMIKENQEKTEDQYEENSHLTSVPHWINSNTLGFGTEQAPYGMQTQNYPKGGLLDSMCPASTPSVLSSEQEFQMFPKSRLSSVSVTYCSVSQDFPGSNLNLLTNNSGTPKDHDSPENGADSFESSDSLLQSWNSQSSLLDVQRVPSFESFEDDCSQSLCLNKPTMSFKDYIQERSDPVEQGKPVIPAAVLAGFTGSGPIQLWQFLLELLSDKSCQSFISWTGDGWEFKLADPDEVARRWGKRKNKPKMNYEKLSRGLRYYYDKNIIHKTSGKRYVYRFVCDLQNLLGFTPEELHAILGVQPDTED
Particulars: protein: recombinant; tags: N-terminal GST; dsDNA, one strand shown. The essentials:
as §1

The target in a further experiment is T8, SPDEF (Homo sapiens, UniProt O95238 1-335).
T8 sequence: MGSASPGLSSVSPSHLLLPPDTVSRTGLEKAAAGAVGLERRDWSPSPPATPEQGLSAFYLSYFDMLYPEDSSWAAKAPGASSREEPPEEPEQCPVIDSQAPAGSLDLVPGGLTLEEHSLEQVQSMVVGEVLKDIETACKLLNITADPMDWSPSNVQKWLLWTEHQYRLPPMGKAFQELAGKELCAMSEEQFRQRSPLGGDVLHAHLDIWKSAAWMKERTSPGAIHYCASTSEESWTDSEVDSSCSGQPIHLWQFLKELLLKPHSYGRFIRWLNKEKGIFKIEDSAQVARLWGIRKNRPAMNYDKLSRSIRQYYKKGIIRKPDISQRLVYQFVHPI
As to conditions: protein: recombinant; tags: N-terminal GST; dsDNA, one strand shown. In a few lines:
as §1

Another experiment deals with ETV6 (Homo sapiens, UniProt P41212 1-452). As to conditions: protein: recombinant; tags: N-terminal GST; dsDNA, one strand shown. In a few lines: as §1
ETV6, sequence (P41212 whole entry): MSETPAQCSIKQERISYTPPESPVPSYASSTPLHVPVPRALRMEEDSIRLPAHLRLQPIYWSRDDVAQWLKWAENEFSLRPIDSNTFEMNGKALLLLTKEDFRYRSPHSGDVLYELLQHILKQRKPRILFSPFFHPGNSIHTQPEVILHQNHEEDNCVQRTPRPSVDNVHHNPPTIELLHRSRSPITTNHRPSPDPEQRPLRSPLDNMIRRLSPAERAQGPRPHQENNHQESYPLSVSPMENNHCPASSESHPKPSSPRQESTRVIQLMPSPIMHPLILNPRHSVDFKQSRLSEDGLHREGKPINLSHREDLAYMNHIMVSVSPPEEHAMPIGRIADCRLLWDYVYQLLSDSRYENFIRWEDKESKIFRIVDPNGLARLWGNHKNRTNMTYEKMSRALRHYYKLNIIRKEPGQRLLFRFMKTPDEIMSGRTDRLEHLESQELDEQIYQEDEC
The next experiment concerns the target T9, ERF (Homo sapiens, UniProt P50548 1-548).
T9 sequence: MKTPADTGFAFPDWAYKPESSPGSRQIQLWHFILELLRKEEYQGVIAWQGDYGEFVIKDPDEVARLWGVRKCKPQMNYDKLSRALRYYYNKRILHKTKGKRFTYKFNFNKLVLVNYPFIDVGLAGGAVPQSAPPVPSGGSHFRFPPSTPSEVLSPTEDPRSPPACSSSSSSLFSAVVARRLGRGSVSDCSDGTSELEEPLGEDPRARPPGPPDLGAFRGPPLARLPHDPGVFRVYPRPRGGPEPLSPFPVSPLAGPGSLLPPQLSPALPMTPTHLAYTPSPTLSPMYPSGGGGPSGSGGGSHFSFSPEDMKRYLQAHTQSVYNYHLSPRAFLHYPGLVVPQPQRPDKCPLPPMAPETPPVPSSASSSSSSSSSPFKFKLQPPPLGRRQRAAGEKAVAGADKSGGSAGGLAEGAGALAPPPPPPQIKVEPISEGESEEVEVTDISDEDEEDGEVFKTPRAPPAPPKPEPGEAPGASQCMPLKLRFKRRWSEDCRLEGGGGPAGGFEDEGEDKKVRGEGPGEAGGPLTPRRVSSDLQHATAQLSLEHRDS
Particulars: protein: recombinant; tags: N-terminal GST; dsDNA, one strand shown. In a few lines: as §1

HSF1, sequence (Q00613 whole entry, the tested form may be a part): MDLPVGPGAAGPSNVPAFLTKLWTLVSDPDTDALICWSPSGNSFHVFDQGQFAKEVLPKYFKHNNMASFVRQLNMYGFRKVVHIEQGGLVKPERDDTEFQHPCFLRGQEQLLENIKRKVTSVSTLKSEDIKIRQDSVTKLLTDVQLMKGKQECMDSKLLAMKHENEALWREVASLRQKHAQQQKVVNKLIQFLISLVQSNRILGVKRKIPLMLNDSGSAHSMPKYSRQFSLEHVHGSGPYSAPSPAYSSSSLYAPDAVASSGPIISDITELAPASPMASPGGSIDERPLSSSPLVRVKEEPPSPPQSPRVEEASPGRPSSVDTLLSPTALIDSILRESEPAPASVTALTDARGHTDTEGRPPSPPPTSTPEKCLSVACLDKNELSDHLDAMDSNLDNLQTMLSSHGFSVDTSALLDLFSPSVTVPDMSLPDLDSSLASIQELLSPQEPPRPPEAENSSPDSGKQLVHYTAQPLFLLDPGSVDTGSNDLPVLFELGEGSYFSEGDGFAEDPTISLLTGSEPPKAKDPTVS
CRX, sequence (O43186 whole entry): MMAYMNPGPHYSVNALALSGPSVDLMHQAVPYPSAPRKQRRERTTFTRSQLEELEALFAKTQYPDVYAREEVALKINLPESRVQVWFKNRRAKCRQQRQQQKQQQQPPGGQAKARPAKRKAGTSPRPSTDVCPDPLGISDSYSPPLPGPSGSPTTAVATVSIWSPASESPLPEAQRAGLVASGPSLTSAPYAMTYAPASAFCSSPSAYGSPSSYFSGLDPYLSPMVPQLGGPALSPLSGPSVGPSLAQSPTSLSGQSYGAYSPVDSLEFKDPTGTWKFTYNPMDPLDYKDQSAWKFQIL
ETV1, sequence (P50549 whole entry): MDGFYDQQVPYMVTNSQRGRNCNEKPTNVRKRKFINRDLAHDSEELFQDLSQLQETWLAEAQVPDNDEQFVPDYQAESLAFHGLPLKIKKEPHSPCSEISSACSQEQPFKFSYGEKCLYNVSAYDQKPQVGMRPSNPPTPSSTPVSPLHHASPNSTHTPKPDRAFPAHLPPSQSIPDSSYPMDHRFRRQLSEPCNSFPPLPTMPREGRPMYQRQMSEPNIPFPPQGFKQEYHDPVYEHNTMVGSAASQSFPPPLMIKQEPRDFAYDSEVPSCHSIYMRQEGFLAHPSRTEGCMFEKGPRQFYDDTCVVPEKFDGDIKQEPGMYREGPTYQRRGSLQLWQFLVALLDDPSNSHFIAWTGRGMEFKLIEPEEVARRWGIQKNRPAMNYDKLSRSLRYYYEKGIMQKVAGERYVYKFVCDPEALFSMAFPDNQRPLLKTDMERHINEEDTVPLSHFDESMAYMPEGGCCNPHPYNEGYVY

On to AGGGTT, for which the binding signal is 1.02 fold enrichment (6-mer frequency, TF over GST control) with HSF1; 1.03 fold enrichment (6-mer frequency, TF over GST control) with ELF4; 1.14 fold enrichment (6-mer frequency, TF over GST control) with ELK4; 1.03 fold enrichment (6-mer frequency, TF over GST control) in the experiment with ETV2; 1.06 fold enrichment (6-mer frequency, TF over GST control) in the experiment with CRX; 1.01 fold enrichment (6-mer frequency, TF over GST control) with ETV1.

On to AGATTA, for which the binding signal with ELK1 was 1.02 fold enrichment (6-mer frequency, TF over GST control); with EHF, 1.03 fold enrichment (6-mer frequency, TF over GST control); in the experiment with SPI1, 1.01 fold enrichment (6-mer frequency, TF over GST control); in the experiment with ELK3, 1.03 fold enrichment (6-mer frequency, TF over GST control); in the experiment with HSF1, 2.62 fold enrichment (6-mer frequency, TF over GST control); with ELF4, 1.05 fold enrichment (6-mer frequency, TF over GST control). Also, the binding signal with ELK4 is 1.05 fold enrichment (6-mer frequency, TF over GST control); with CRX, 4.03 fold enrichment (6-mer frequency, TF over GST control); with ETV3L it was 1.02 fold enrichment (6-mer frequency, TF over GST control); with ETS2 it was 1 fold enrichment (6-mer frequency, TF over GST control); in the experiment with SPDEF, 1.05 fold enrichment (6-mer frequency, TF over GST control); with ETV6 it was 1.04 fold enrichment (6-mer frequency, TF over GST control).

As to GAATAG, the binding signal with HSF1 was 1.11 fold enrichment (6-mer frequency, TF over GST control); with ELK4, 1.02 fold enrichment (6-mer frequency, TF over GST control); with ETV2, 1.03 fold enrichment (6-mer frequency, TF over GST control); with ERF it was 1.08 fold enrichment (6-mer frequency, TF over GST control); with SPDEF, 1.02 fold enrichment (6-mer frequency, TF over GST control).
